Results reported in PubChem BioAssay (NCI).
About 83,000 compounds went through this panel and 20% of them were active in at least one assay; those are over-represented in the sample as a whole.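 96-well plates, one dose, 48 hours. Percent growth reported; active if below 10.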 Values without a mark were called inactive. Calls of active or inactive are those of the source.

system: OVCAR-3 ovarian; experiment: NCI-60 one-dose screen, 48 h (100 = growth as untreated, 0 = no growth, -100 = all killed); settings: 10 µM unless noted

`c1c[nH]c(CNC2CCCCC2)c1` was tested. Which growth did it give?
Its growth is 98.1%.

`COc1ccc2c(c1)CCCN2c1c2ccccc2nc2ccccc12` was tested. Which growth did it give?
Its growth is -21.7% (active).

For `CC/C=C/C/C=C/C/C=C/C/C=C/C/C=C/C/C=C/CCC(=O)Nc1ccn([C@@H]2O[C@H](CO)[C@@H](O)C2(F)F)c(=O)n1`, which growth is on record?
Its growth is 53.4%.

Which growth does the source give for `Cc1ccc2nc(NC(=O)CSc3nc(-c4ccccc4)c(C#N)c(=O)n3Cc3ccccc3)sc2c1` here?
Its growth is 58.5%.

`NNC(=O)c1nc(N)n(-c2ccc(S(N)(=O)=O)cc2)n1` was tested. Which growth did it give?
The growth was 89.2%.

Which growth does the source give for `O=C(CC(SCc1ccccc1)c1ccccc1)c1ccccc1` (centres undefined) here?
The growth was 86.5%.

`COC1=C(OC)C(=O)C(OC)=C(OC)C1=O` was tested. Which growth did it give?
The growth was 99.3%.

How did the growth turn out when `COC(=O)CCC1=C(C)C2=NC1=CC1=NC(=CC3=NC(=Cc4[nH]c(/c(=C(/C)O)c4C)=C2)C(C(C)=O)=C3C)C(C)=C1CCC(=O)OC` was run?
The growth was 107%.

How did the growth turn out when `CC1=CN2C(=O)C3C4=C(CCCC4)SC3N=C2CN1c1c(C)cccc1C` (centres undefined) was run?
Its growth is 93.9%.

Which growth does the source give for `O=C(Nc1cccc(Oc2nnc(Cl)c3ccccc23)c1)Nc1ccc(Cl)c(C(F)(F)F)c1` here?
The growth was -41.9% (active).

With `CN1CCN(CCCOc2ccc3nc(Nc4ccc(F)c(F)c4)ccc3c2)CC1` as the compound, how does the growth read?
Its growth is 67.4%.

With `COc1ccccc1NC(=O)N/C(N)=N/c1nc2ccccc2s1` as the compound, how does the growth read?
Its growth is -18.9% (active).

For `Cc1ccc(Nc2nc(N)nc(CSCC(=O)NN)n2)cc1`, which growth is on record?
Its growth is 105%.

Which growth does the source give for `CC1CC(C(C)(C)C)C(=O)C(C(C)(C)C)C1` (centres undefined) here?
Its growth is 118%.

With `O=C(O)c1ccc2c(c1Cl)C(=O)c1ccccc1C2=O` as the compound, how does the growth read?
The growth was 99.5%.

How did the growth turn out when `N=c1sc(Cc2ccc(Cl)cc2)cn1CC(=O)c1ccc(F)cc1` was run?
Its growth is 92.6%.

Which growth does the source give for `CCCCn1c(=O)c2c(nc3n2CCCN3CCc2ccc(OCC(=O)NCCN(CC)CC)cc2)n(CCCC)c1=O` here?
Its growth is 71.2%.

With `COc1ccc(NC(=O)c2nc(-c3cc(OC)c(OC)c(OC)c3)n(-c3cccc4ccccc34)n2)cc1OC` as the compound, how does the growth read?
The growth was 27.7%.

Which growth does the source give for `O=C1CCc2c(sc3[nH]c(=S)n(-c4ccc(OC(F)(F)F)cc4)c(=O)c23)C1` here?
The growth was 13.2%.

Which growth does the source give for `C[C@@]1(CCC#N)[C@H]2CC[C@@H]3[C@H]4[C@H](C(=O)/C=C/c5cccnc5)CC[C@]4(C#N)CC[C@@]3(C)[C@]2(C)CC[C@H]1C(=O)/C=C/c1cccnc1` here?
Its growth is 39.9%.

Which growth does the source give for `Cc1c(C)c2c(c(C)c1OCC(=O)O)CC[C@@](C)(CCC[C@@H](C)CCC[C@@H](C)CCCC(C)C)O2` here?
The growth was -67.3% [50 µM] (active).

Which growth does the source give for `O=C(NCCCNc1cc(-c2cn(-c3ccccc3)nc2-c2cccc(O)c2)ccn1)c1ccc(F)cc1` here?
The growth was 38.4%.

`Cn1c(-c2c(N)n(Cc3ccc(C(F)(F)F)cc3)c3nc(C#N)c(C#N)nc23)nc2ccccc21` was tested. Which growth did it give?
The growth was -8.62% (active).

`Nc1nc(N)c2c(n1)NC(c1ccccc1)C1CCc3ccccc3C1=N2` (centres undefined) was tested. Which growth did it give?
The growth was 38.4%.

`COc1ccc2[nH]c(O)c(/C=c3/cc4c(c(-c5cc(OC)c(OC)c(OC)c5)n3)=Nc3ccccc3-4)c2c1` was tested. Which growth did it give?
Its growth is 74.5%.

Which growth does the source give for `CCOC(=O)c1c2ncccc2n2c(=O)n(-c3ccccc3C)nnc12` here?
Its growth is 135%.

Which growth does the source give for `COc1cccc(C(=O)NCCCNc2cc(-c3cn(-c4ccccc4)nc3-c3cccc(OC)c3)ccn2)c1` here?
The growth was 53.3%.

With `N[C@@H](CCCCNCC(=O)O)C(=O)O` as the compound, how does the growth read?
The growth was 114%.

For `CC(CCc1ccc(Cl)c(Cl)c1)NCc1ccc(C(C)(C)C)cc1` (centres undefined), which growth is on record?
Its growth is 98.2%.

Which growth does the source give for `O=Cc1ccc(O)c2ncccc12` here?
The growth was -15.2% (active).

Which growth does the source give for `CCCCOc1nc2ccccc2cc1C1CNC(=O)c2ccccc2N1` (centres undefined) here?
The growth was -9.73% (active).

For `COc1ccc2occ(C3=C(c4c[nH]c5ccccc45)C(=O)N(O)C3=O)c2c1`, which growth is on record?
The growth was 98.9%.

Which growth does the source give for `N#CC1=C(NC=O)Oc2c(ccc3ccccc23)C1c1ccccc1` (centres undefined) here?
The growth was 3.87% (active).

`Fc1c[c-]c(-c2ccccn2)c(F)c1.[CH3-].[Pt+2].c1ccc(P(C[PH+](c2ccccc2)c2ccccc2)c2ccccc2)cc1` was tested. Which growth did it give?
The growth was -74.9% (active).

With `N=C1C(c2nc(-c3ccc(Br)cc3)cs2)=C(O)CN1CC1CCCO1` (centres undefined) as the compound, how does the growth read?
Its growth is 105%.

`NS(=O)(=O)c1cnccc1Sc1ccncc1S(N)(=O)=O` was tested. Which growth did it give?
Its growth is 103%.

`N#Cc1c(-c2ccccn2)[nH]c(=S)[nH]c1=O` was tested. Which growth did it give?
Its growth is 105%.

system: HS 578T breast; experiment: as above; settings: 10 µM unless noted

Which growth does the source give for `c1c[nH]c(CNC2CCCCC2)c1` here?
The growth was 102%.

How did the growth turn out when `COc1ccc2c(c1)CCCN2c1c2ccccc2nc2ccccc12` was run?
Its growth is 10.4%.

`CC/C=C/C/C=C/C/C=C/C/C=C/C/C=C/C/C=C/CCC(=O)Nc1ccn([C@@H]2O[C@H](CO)[C@@H](O)C2(F)F)c(=O)n1` was tested. Which growth did it give?
The growth was 76.1%.

`Cc1ccc2nc(NC(=O)CSc3nc(-c4ccccc4)c(C#N)c(=O)n3Cc3ccccc3)sc2c1` was tested. Which growth did it give?
Its growth is 78.2%.

`NNC(=O)c1nc(N)n(-c2ccc(S(N)(=O)=O)cc2)n1` was tested. Which growth did it give?
The growth was 94.5%.

How did the growth turn out when `O=C(CC(SCc1ccccc1)c1ccccc1)c1ccccc1` (centres undefined) was run?
The growth was 107%.

How did the growth turn out when `COC1=C(OC)C(=O)C(OC)=C(OC)C1=O` was run?
The growth was 97%.

How did the growth turn out when `COC(=O)CCC1=C(C)C2=NC1=CC1=NC(=CC3=NC(=Cc4[nH]c(/c(=C(/C)O)c4C)=C2)C(C(C)=O)=C3C)C(C)=C1CCC(=O)OC` was run?
The growth was 89.1%.

How did the growth turn out when `CC1=CN2C(=O)C3C4=C(CCCC4)SC3N=C2CN1c1c(C)cccc1C` (centres undefined) was run?
The growth was 103%.

Which growth does the source give for `O=C(Nc1cccc(Oc2nnc(Cl)c3ccccc23)c1)Nc1ccc(Cl)c(C(F)(F)F)c1` here?
The growth was -17.2% (active).

How did the growth turn out when `CN1CCN(CCCOc2ccc3nc(Nc4ccc(F)c(F)c4)ccc3c2)CC1` was run?
The growth was 33.8%.

For `COc1ccccc1NC(=O)N/C(N)=N/c1nc2ccccc2s1`, which growth is on record?
The growth was 27.9%.

With `Cc1ccc(Nc2nc(N)nc(CSCC(=O)NN)n2)cc1` as the compound, how does the growth read?
Its growth is 90.9%.

With `CC1CC(C(C)(C)C)C(=O)C(C(C)(C)C)C1` (centres undefined) as the compound, how does the growth read?
Its growth is 106%.

For `O=C(O)c1ccc2c(c1Cl)C(=O)c1ccccc1C2=O`, which growth is on record?
Its growth is 123%.

`N=c1sc(Cc2ccc(Cl)cc2)cn1CC(=O)c1ccc(F)cc1` was tested. Which growth did it give?
Its growth is 96.9%.

With `CCCCn1c(=O)c2c(nc3n2CCCN3CCc2ccc(OCC(=O)NCCN(CC)CC)cc2)n(CCCC)c1=O` as the compound, how does the growth read?
Its growth is 20.8%.

Which growth does the source give for `COc1ccc(NC(=O)c2nc(-c3cc(OC)c(OC)c(OC)c3)n(-c3cccc4ccccc34)n2)cc1OC` here?
Its growth is 23.4%.

Which growth does the source give for `O=C1CCc2c(sc3[nH]c(=S)n(-c4ccc(OC(F)(F)F)cc4)c(=O)c23)C1` here?
Its growth is 37.1%.

Which growth does the source give for `C[C@@]1(CCC#N)[C@H]2CC[C@@H]3[C@H]4[C@H](C(=O)/C=C/c5cccnc5)CC[C@]4(C#N)CC[C@@]3(C)[C@]2(C)CC[C@H]1C(=O)/C=C/c1cccnc1` here?
Its growth is 78.4%.

Which growth does the source give for `Cc1c(C)c2c(c(C)c1OCC(=O)O)CC[C@@](C)(CCC[C@@H](C)CCC[C@@H](C)CCCC(C)C)O2` here?
Its growth is 23% [50 µM].

`O=C(NCCCNc1cc(-c2cn(-c3ccccc3)nc2-c2cccc(O)c2)ccn1)c1ccc(F)cc1` was tested. Which growth did it give?
Its growth is -16.7% (active).

With `Cn1c(-c2c(N)n(Cc3ccc(C(F)(F)F)cc3)c3nc(C#N)c(C#N)nc23)nc2ccccc21` as the compound, how does the growth read?
The growth was 12.4%.

Which growth does the source give for `Nc1nc(N)c2c(n1)NC(c1ccccc1)C1CCc3ccccc3C1=N2` (centres undefined) here?
The growth was 71.2%.

With `COc1ccc2[nH]c(O)c(/C=c3/cc4c(c(-c5cc(OC)c(OC)c(OC)c5)n3)=Nc3ccccc3-4)c2c1` as the compound, how does the growth read?
The growth was 73.9%.

How did the growth turn out when `CCOC(=O)c1c2ncccc2n2c(=O)n(-c3ccccc3C)nnc12` was run?
The growth was 112%.

For `COc1cccc(C(=O)NCCCNc2cc(-c3cn(-c4ccccc4)nc3-c3cccc(OC)c3)ccn2)c1`, which growth is on record?
The growth was 47.5%.

How did the growth turn out when `N[C@@H](CCCCNCC(=O)O)C(=O)O` was run?
The growth was 98.2%.

How did the growth turn out when `CC(CCc1ccc(Cl)c(Cl)c1)NCc1ccc(C(C)(C)C)cc1` (centres undefined) was run?
Its growth is 85.2%.

For `O=Cc1ccc(O)c2ncccc12`, which growth is on record?
Its growth is 41.6%.

How did the growth turn out when `CCCCOc1nc2ccccc2cc1C1CNC(=O)c2ccccc2N1` (centres undefined) was run?
Its growth is 34.1%.

Which growth does the source give for `COc1ccc2occ(C3=C(c4c[nH]c5ccccc45)C(=O)N(O)C3=O)c2c1` here?
Its growth is 95.7%.

With `N#CC1=C(NC=O)Oc2c(ccc3ccccc23)C1c1ccccc1` (centres undefined) as the compound, how does the growth read?
The growth was 11.3%.

How did the growth turn out when `Fc1c[c-]c(-c2ccccn2)c(F)c1.[CH3-].[Pt+2].c1ccc(P(C[PH+](c2ccccc2)c2ccccc2)c2ccccc2)cc1` was run?
Its growth is -5.48% (active).

For `N=C1C(c2nc(-c3ccc(Br)cc3)cs2)=C(O)CN1CC1CCCO1` (centres undefined), which growth is on record?
The growth was 89%.

How did the growth turn out when `NS(=O)(=O)c1cnccc1Sc1ccncc1S(N)(=O)=O` was run?
The growth was 94.5%.

`N#Cc1c(-c2ccccn2)[nH]c(=S)[nH]c1=O` was tested. Which growth did it give?
Its growth is 109%.
